# According to PubChem BioAssay (Tox21):
# Inconclusive results are not listed. Activity calls are given as the source filed them. Calls come from the whole dose curve; as a rule, active = well fitted cell-killing curve with a large enough effect in the repeat runs; inconclusive = weak or mixed curves, or effect the other way; inactive = flat fitted curve, though single readings scatter.
# Experiment: qHTS RealTime-Glo MT Cell Viability Assay in HepG2 cells - 0 hour (AID 1224889); note: nearly all actives have a fitted effect of over 50% in size
# Settings: RealTime-Glo luminescence; series mostly up to 76.8 µM; activity change, negative = cytotoxicity: at the top concentration
# Source text: U.S. Tox21 Program National Center for Advancing Translational Sciences [NCATS] NIH Chemical Genomics Center [NCGC] U.S. Environmental Protection Agency [EPA] National Institutes of Environmental Health Sciences [NIEHS] National Toxicology Program [NTP] U.S. Food and Drug Administration [FDA] Tox21 Assay Overview: Measure of cell viability is critical in the cell-base assay. Analysis of cell viability is necessary for the characterization of cell responses to cytotoxic drugs and environmental stress. A RealTime-Glo MT Cell Viability Assay to monitor cell viability in real time of continues cell culture during 40 hours of compound treatment was used to screen Tox21 10K library compounds in HepG2 cells. The RealTime-Glo MT Cell Viability Assay is a nonlytic, homogeneous, bioluminescent method to measure cell viability in real time using a simple, plate-based method. The assay involves adding NanoLuc luciferase and a cell-permeant prosubstrate to cells in culture. Viable cells reduce the proprietary prosubstrate to generate a substrate for NanoLuc luciferase. This substrate diffuses from cells into the surrounding culture medium, where it is rapidly used by the NanoLuc Enzyme to produce a luminescent signal. The signal correlates with the number of viable cells, making the assay well suited for cytotoxicity studies.
# Tox21 Assay Protocol Summary: The mixture of HepG2 cell suspension and reagents were dispensed at 600cells/6 ul/well in 1536-well tissue culture treated black solid bottom plates using a Multidrop dispenser. After the assay plates were incubated at a 37 C/5% CO2 incubator for 5 hours, 23 nL of compounds dissolved in DMSO, positive and negative controls was transferred to the assay plate by a pintool work station. The plates were incubated at 37 C for 40 hours. The luminescence intensity were measured at 0h, 8h, 16h, 24h, 32h and 40h time points using ViewLux plate reader during compound treatment.
# % is set by controls: 0 for no effect and ±100 for the full control effect.
Structure (SMILES),"activity change, negative = cytotoxicity",outcome
CC[N+]1(CCOC(=O)C(O)(c2ccccc2)c2ccccc2)CCCCC1,3.16% [at 35.3 µM] (inactive),
CC[N+]1(C)CCCC(OC(=O)C(O)(c2ccccc2)c2ccccc2)C1 (stereo not given),0.257% [at 35.3 µM] (inactive),
C[C@H]1[C@@H]2Cc3ccc(O)cc3[C@@]1(C)CCN2C,-1.26% [at 200 µM] (inactive),
C[N+]1(CCC(C(N)=O)(c2ccccc2)c2ccccc2)CCCCC1,-2.98% [at 35.3 µM] (inactive),
Clc1ccc2ccccc2c1,1.67% (inactive),
CN1C[C@H](C(=O)N[C@]2(C)O[C@@]3(O)[C@@H]4CCCN4C(=O)[C@H](Cc4ccccc4)N3C2=O)C=C2c3cccc4[nH]cc(c34)C[C@H]21,,inactive
O=C(N/N=C/c1ccc([N+](=O)[O-])o1)c1cc([N+](=O)[O-])cc([N+](=O)[O-])c1O,-28.8% [at 35.3 µM] (inactive),
CC(C)(C)c1ccc(CCOc2ncnc3ccccc23)cc1,4.07% (inactive),
O=[N+]([O-])O[C@H]1CO[C@H]2[C@@H]1OC[C@H]2O[N+](=O)[O-],7.36% [at 35.3 µM] (inactive),
O=C(O)COc1cc(Cl)c(Cl)cc1Cl,,inactive
CCCC(C)(COC(N)=O)COC(=O)NC(C)C (stereo not given),,inactive
CC(Oc1cccc(Cl)c1)C(=O)O (stereo not given),-9.5% (inactive),
C=CC(=O)OCC,8.75% (inactive),
COP(=O)(OC)OC(Br)C(Cl)(Cl)Br (stereo not given),,inactive
O=C(O)c1ccc(=O)[nH]c1,11.8% [at 35.3 µM] (inactive),
CCC[N+](CCC)(CCC)CCC,10.3% (inactive),
CC(C)(c1ccccc1)c1cc(-n2nc3ccccc3n2)c(O)c(C(C)(C)c2ccccc2)c1,5.15% [at 35.3 µM] (inactive),
SCc1ccccc1,1.01% (inactive),
CC(C)(C)N(NC(=O)c1ccc(Cl)cc1)C(=O)c1ccccc1,-8.17% (inactive),
Oc1cccc(Cl)c1,0.0859% (inactive),

Structure (SMILES),"activity change, negative = cytotoxicity",outcome
O=[N+]([O-])c1cc(Cl)c(Cl)cc1Cl,0.209% (inactive),
CCOc1cccc(C2(N3CCN(c4ccccc4)CC3)CCC(C)CC2)c1 (stereo not given),-0.625% (inactive),
CCCCOC(=O)CCC(=O)OCCCC,3.47% (inactive),
CC(=O)NNc1ccccc1,-3.04% (inactive),
COC1CC(=C(c2cccs2)c2cccs2)C[N+](C)(C)C1 (stereo not given),7.67% [at 35.3 µM] (inactive),
CCCCC(CC)COC(=O)c1c(Br)c(Br)c(Br)c(Br)c1C(=O)OCC(CC)CCCC (stereo not given),1.95% [at 35.3 µM] (inactive),
O=C=NC1CCCCC1,-0.935% (inactive),
C[CH2][Hg][S]c1ccccc1C(=O)O,,inactive
CCCCCCCCCCCCN(C)C,1.25% (inactive),
O=C1c2ccccc2C(=O)N1SC(Cl)(Cl)Cl,,inactive
CCOC(C(=O)OCCN(C)C)(c1ccccc1)c1ccccc1,6.27% [at 35.3 µM] (inactive),
C[N+](C)(C)CC1CO1 (stereo not given),12.3% (inactive),
CCc1cnc(C2=NC(C)(C(C)C)C(=O)N2)c(C(=O)O)c1 (stereo not given),,inactive
C=CCN1C[C@H](C)N([C@H](c2ccc(C(=O)N(CC)CC)cc2)c2cccc(OC)c2)C[C@H]1C,0.593% [at 35.3 µM] (inactive),
O=C(O)c1cc(I)cc(I)c1I,-6.29% (inactive),
COc1cc(CC(C)N)c(OC)cc1Br (stereo not given),17.5% (inactive),
CCC(C)(C)O,-1.08% (inactive),
COc1ccc(C(=O)c2c(C)n(CCN3CCOCC3)c3ccccc23)cc1,-28.9% [at 35.3 µM] (inactive),
O=C(CCl)CCl,,inactive
Cc1ccccc1,4.69% (inactive),
